Inconclusive results are not listed. A call without a number means that no potency is given here. Activity calls are given as the source filed them. Calls come from the whole dose curve; as a rule, active = well fitted inhibition curve with a large enough effect in the repeat runs; inconclusive = weak or mixed curves; inactive = no such curve, though single readings can be large or run the other way.
What follows are compounds tested against Estrogen receptor (Homo sapiens) (UniProt P03372) (assay: qHTS assay to identify small molecule antagonists of the estrogen receptor alpha (ER-alpha) signaling pathway using the BG1 cell line in the presence of 0.1 nM 17-beta-estradiol (AID 1259244; note: nearly all actives have a fitted effect of over 50% in size)). Details: VM7Luc4E2 (BG1) ERE-luciferase, antagonist mode, 0.1 nM E2, 22 h; series mostly up to 92.4 µM.
Procedure, shortened: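 Compounds were tested against 0.1 nM (final) 17beta-estradiol in VM7Luc4E2 cells, which express full-length ER-alpha and an ERE-luciferase reporter; luminescence was recorded following 22 h exposure.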
Potency is the fitted concentration of half-maximal effect.

Estrogen receptor (Homo sapiens), sequence (P03372 whole entry, looked up): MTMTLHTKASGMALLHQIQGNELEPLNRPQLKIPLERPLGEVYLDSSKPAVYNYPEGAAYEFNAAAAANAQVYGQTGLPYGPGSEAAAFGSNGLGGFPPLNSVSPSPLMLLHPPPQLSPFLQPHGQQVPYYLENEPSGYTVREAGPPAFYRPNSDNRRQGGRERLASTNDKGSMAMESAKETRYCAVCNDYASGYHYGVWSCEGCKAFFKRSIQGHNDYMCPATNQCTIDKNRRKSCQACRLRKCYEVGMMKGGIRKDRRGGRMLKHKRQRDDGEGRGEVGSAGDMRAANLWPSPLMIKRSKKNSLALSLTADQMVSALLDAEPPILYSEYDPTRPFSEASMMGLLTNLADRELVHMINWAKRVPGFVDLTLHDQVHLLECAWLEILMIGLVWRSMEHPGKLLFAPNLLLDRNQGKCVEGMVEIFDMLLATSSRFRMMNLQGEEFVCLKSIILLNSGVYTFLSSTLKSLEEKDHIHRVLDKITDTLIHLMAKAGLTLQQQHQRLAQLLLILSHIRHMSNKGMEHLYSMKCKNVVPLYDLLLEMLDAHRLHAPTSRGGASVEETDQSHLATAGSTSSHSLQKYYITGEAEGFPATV

Row | Structure (SMILES) | Potency
1 | CCCC(=O)OCc1ccccc1 | inactive
2 | CC[C@H](NC(C)C)[C@H](O)c1ccc(O)c2[nH]c(=O)ccc12 | inactive
3 | CCCCCCCCOCCCN | inactive
4 | COc1cc(CNC(=O)CCCC/C=C/C(C)C)ccc1O | 59.5 µM (active)
5 | C[C@H]1C[C@H]2[C@@H]3CCC4=CC(=O)C=C[C@]4(C)[C@@]3(F)[C@@H](O)C[C@]2(C)[C@@]1(O)C(=O)COP(=O)(O)O | inactive
6 | CC(C)(C)N | inactive
7 | CNc1ccccc1 | inactive
8 | C=Cc1ccc(C=C)cc1 | inactive
9 | O=C1OC(=O)C2CC=CCC12 (configuration not stated) | inactive
10 | CC1(C)C(=O)NC(=O)N1CO | inactive
11 | Nc1ccc(C(=O)Oc2ccccc2)c(O)c1 | inactive
12 | COC(=O)/C=C/C(C)=C\C=C\C(C)=C\C=C\C=C(C)\C=C\C=C(C)\C=C\C(=O)O | inactive
13 | O=c1[nH]nc(-c2ccc([N+](=O)[O-])o2)o1 | inactive
14 | C/C(=C(\CCO)SS/C(CCO)=C(\C)N(C=O)Cc1cnc(C)nc1N)N(C=O)Cc1cnc(C)nc1N | inactive
15 | O=[N+]([O-])c1cccc(I)c1 | inactive
16 | CC1(COc2ccc(CC3SC(=O)NC3=O)cc2)CCCCC1 (configuration not stated) | inactive
17 | CC(=O)c1ccc(Cl)c(Cl)c1Cl | inactive
18 | CC1=C(C)C(=O)C(C(CCCCCC(=O)O)c2ccccc2)=C(C)C1=O (configuration not stated) | inactive
19 | N#CCCCC(C#N)CCC#N (configuration not stated) | inactive
20 | C(/C=C/C=C/Nc1ccccc1)=Nc1ccccc1 | inactive
21 | Cc1cc(C)n(CO)n1 | inactive
22 | CCC1=C(C)CN(C(=O)NCCc2ccc(S(=O)(=O)NC(=O)NC3CCC(C)CC3)cc2)C1=O (configuration not stated) | inactive

— PubChem BioAssay (Tox21)
